According to PubChem BioAssay (NCI):
The panel holds about 79,000 compounds, 15% with a hit somewhere; the sample as a whole holds those more often. Calls of active or inactive are those of the source. Rule as the data show it: active = growth inhibition above about 70%; inactive = the rest.

Key:
[1] = NCI Yeast Anticancer Drug Screen. Data for the rad52 strain (AID 147);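 also: 0% = growth of vehicle-treated control cultures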; conditions: S. cerevisiae rad52 mutant growth inhibition, hits give high values
How it was run: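 The repair-mutant yeast strain was incubated with compounds, then growth was read and inhibition derived relative to vehicle.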

[2] = NCI Yeast Anticancer Drug Screen. Data for the wt1 strain (AID 149);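 also: 0% = growth of vehicle-treated wt1 cultures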; conditions: S. cerevisiae wt1 strain (SPY 50644) growth inhibition, hits give high values
How it was run: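 The wt1 strain was treated with compounds, and growth was compared with vehicle-treated cultures to give inhibition.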

[3] = NCI Yeast Anticancer Drug Screen. Data for the rad50EPP+ strain (AID 151);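 also: 0% = growth of vehicle-treated control cultures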; conditions: S. cerevisiae rad50 mutant strain, hits give high values
How it was run: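 Vehicle-normalised growth inhibition; rad50EPP+ yeast strain, altered in DNA damage repair, compound-treated.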

[4] = NCI Yeast Anticancer Drug Screen. Data for the mgt1 strain (AID 153); conditions: S. cerevisiae mgt1 mutant growth inhibition, hits give high values
How it was run: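 Vehicle-normalized growth inhibition is determined in mgt1 yeast, a strain selected for a defined alteration in DNA repair or cell cycle control.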

[5] = NCI Yeast Anticancer Drug Screen. Data for the rad50 strain (AID 155);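 also: 0% = growth of vehicle-only cultures of the same strain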; conditions: S. cerevisiae rad50 strain growth inhibition, hits give high values
How it was run: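 Cells are treated with compound, grown, and their growth is then scored against vehicle-only cultures of the same repair-deficient yeast strain.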

[6] = NCI Yeast Anticancer Drug Screen. Data for the mec2-1 strain (AID 157); conditions: S. cerevisiae mec2-1 strain, hits give high values
How it was run: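 Mutant yeast (mec2-1) grown with compound; growth inhibition relative to vehicle control reported.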

[7] = NCI Yeast Anticancer Drug Screen. Data for the rad14 strain (AID 159);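 also: 0% = growth of vehicle-treated control cultures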; conditions: S. cerevisiae rad14 strain growth inhibition, hits give high values
How it was run: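 Readout: yeast growth inhibition, referenced to vehicle-only cultures. Strain bears a defined alteration in DNA damage repair.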

[8] = NCI Yeast Anticancer Drug Screen. Data for the sgs1 mgt1 strain (AID 161);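 also: 0% = growth of cultures given vehicle only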; conditions: S. cerevisiae sgs1 mgt1 strain, hits give high values
How it was run: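 Yeast cells carrying a defined DNA-repair defect were exposed to test compounds. Growth inhibition was measured relative to vehicle-treated controls.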

[9] = NCI Yeast Anticancer Drug Screen. Data for the CLN2oe strain (AID 163);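 also: 0% = growth of vehicle-only control cultures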; conditions: S. cerevisiae CLN2oe strain, hits give high values
How it was run: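 Compounds are applied to yeast harbouring a defined cell-cycle control change; reduced growth compared with vehicle-treated controls gives the value.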

[10] = NCI Yeast Anticancer Drug Screen. Data for the cln2 rad14 strain (AID 165);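 also: 0% = growth equal to vehicle treated cultures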; conditions: S. cerevisiae cln2 rad14 strain, hits give high values
How it was run: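 Readout is yeast growth inhibition versus vehicle-treated controls, using a strain with cln2 and rad14 alterations exposed to compound.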

[11] = NCI Yeast Anticancer Drug Screen. Data for the bub3 strain (AID 167); conditions: S. cerevisiae bub3 mutant strain, hits give high values
How it was run: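 Part of a panel of yeast mutants defective in DNA damage repair or cell cycle regulation. Each strain is grown with compound, and inhibition is calculated relative to solvent-treated cultures.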

[12] = NCI Yeast Anticancer Drug Screen. Data for the wt2 strain (AID 169);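 also: 0% = growth of vehicle-treated yeast cultures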; conditions: S. cerevisiae wt2 strain growth inhibition, hits give high values
How it was run: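 Against vehicle-treated controls, the growth of yeast exposed to each compound was compared, and the inhibition was recorded.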

[13] = NCI Yeast Anticancer Drug Screen. Data for the mlh1 strain (AID 171);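 also: 0% = growth of vehicle-treated control cultures of the same strain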; conditions: S. cerevisiae mlh1 strain growth inhibition, hits give high values
How it was run: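 Measured: yeast growth. Reference: vehicle-treated controls. Organism: strain with a defined alteration affecting DNA damage repair or cell cycle control, treated with compound.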

[14] = NCI Yeast Anticancer Drug Screen. Data for the mlh1 rad18 strain (AID 175); conditions: S. cerevisiae mlh1 rad18 strain growth inhibition, hits give high values
How it was run: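 Genetically defined yeast (DNA repair-deficient) exposed to compounds; growth inhibition determined relative to vehicle.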

[15] = NCI Yeast Anticancer Drug Screen. Data for the rad18 strain (AID 177); conditions: S. cerevisiae rad18 mutant growth inhibition, hits give high values
How it was run: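 Vehicle-treated cultures served as the baseline for scoring compound-induced growth inhibition in DNA-repair-mutant yeast.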

[16] = NCI Yeast Anticancer Drug Screen. Data for the sgs1 strain (AID 173);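 also: 0% = growth of vehicle-only control cultures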; conditions: S. cerevisiae sgs1 mutant, hits give high values
How it was run: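 Each compound was added to cultures of the altered yeast strain. Growth was recorded, and inhibition was derived by comparison with vehicle controls.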

[17] = at 5.0 µM (retest, dose inferred, filed as 0.5)
[18] = at 50.0 µM (retest, dose inferred, filed as 5.0)

Measured: growth inhibition

Cc1cc(N=C2C=CC(=[N+](C)C)C=C2)c(N)cc1N
inactive: [1]; at 1.2 µM -7% | [1]; at 3.7 µM -9% | [1]; at 11.0 µM 15% | [1]; at 33.0 µM 45% | [2]; at 1.2 µM 12% | [2]; at 3.7 µM 15% | [2]; at 11.0 µM 23% | [2]; at 33.0 µM 52% | [3]; at 1.2 µM -8% | [3]; at 3.7 µM -6% | [3]; at 11.0 µM -5% | [3]; at 33.0 µM 9% | [3]; at 100.0 µM 47% | [4]; at 1.2 µM 4% | [4]; at 3.7 µM 15% | [4]; at 11.0 µM 28% | [4]; at 33.0 µM 52% | [5]; at 1.2 µM -2% | [5]; at 3.7 µM 1% | [5]; [17] 54% | [5]; at 11.0 µM 15% | [5]; at 33.0 µM 52% | [5]; [18] 61% | [5]; at 50.0 µM 46.4% | [6]; at 1.2 µM -16% | [6]; at 3.7 µM -13% | [6]; [17] 50% | [6]; at 11.0 µM -3% | [6]; at 33.0 µM 23% | [6]; at 50.0 µM 45.3% | [6]; at 100.0 µM 59% | [7]; at 1.2 µM -20% | [7]; at 3.7 µM -19% | [7]; at 11.0 µM 8% | [7]; at 33.0 µM 46% | [8]; [17] -18% | [8]; [18] 65% | [8]; at 50.0 µM 63.8% | [9]; at 1.2 µM 35% | [9]; at 3.7 µM 35% | [9]; at 11.0 µM 32% | [9]; at 33.0 µM 28% | [9]; at 100.0 µM 67% | [10]; [17] 59% | [10]; [18] 57% | [10]; at 50.0 µM 39.7% | [11]; at 1.2 µM 4% | [11]; at 3.7 µM 7% | [11]; [17] 31% | [11]; at 11.0 µM 34% | [11]; at 33.0 µM 54% | [11]; [18] 21% | [11]; at 50.0 µM 62.6% | [12]; at 1.2 µM -9% | [12]; at 3.7 µM 22% | [12]; at 11.0 µM -15% | [12]; at 33.0 µM 22% | [12]; at 100.0 µM 62% | [13]; at 1.2 µM 1% | [13]; at 3.7 µM 2% | [13]; at 11.0 µM -2% | [13]; at 33.0 µM 31% | [13]; at 100.0 µM 61% | [14]; [17] 28% | [14]; [18] 56% | [14]; at 50.0 µM 53.5% | [15]; at 1.2 µM -2% | [15]; at 3.7 µM -4% | [15]; at 11.0 µM 7% | [15]; at 33.0 µM 21% | [15]; at 100.0 µM 61%
active: [1]; at 100.0 µM 72% | [2]; at 100.0 µM 75% | [4]; at 100.0 µM 75% | [5]; at 100.0 µM 71% | [6]; [18] 70% | [7]; at 100.0 µM 70% | [11]; at 100.0 µM 75%

CCCCOC(=O)CSSCC(=O)OCCCC
active: [1]; at 33.0 µM 83% | [1]; at 100.0 µM 97% | [2]; at 33.0 µM 81% | [2]; at 100.0 µM 97% | [3]; at 33.0 µM 89% | [3]; at 100.0 µM 97% | [4]; at 33.0 µM 83% | [4]; at 100.0 µM 99% | [5]; at 33.0 µM 76% | [5]; [18] 99% | [5]; at 50.0 µM 91% | [5]; at 100.0 µM 97% | [6]; at 33.0 µM 80% | [6]; [18] 99% | [6]; at 50.0 µM 91.9% | [6]; at 100.0 µM 98% | [7]; at 33.0 µM 71% | [7]; at 100.0 µM 97% | [8]; [18] 99% | [9]; at 100.0 µM 98% | [10]; [18] 99% | [11]; at 33.0 µM 88% | [11]; [18] 98% | [11]; at 100.0 µM 99% | [12]; at 33.0 µM 70% | [12]; at 100.0 µM 98% | [13]; at 33.0 µM 74% | [13]; at 100.0 µM 98% | [16]; at 33.0 µM 70% | [16]; at 100.0 µM 96% | [14]; [18] 99% | [14]; at 50.0 µM 90.2% | [15]; at 33.0 µM 84% | [15]; at 100.0 µM 98%
inactive: [1]; at 1.2 µM -20% | [1]; at 3.7 µM -9% | [1]; at 11.0 µM 28% | [2]; at 1.2 µM -7% | [2]; at 3.7 µM -2% | [2]; at 11.0 µM 13% | [3]; at 1.2 µM -17% | [3]; at 3.7 µM -5% | [3]; at 11.0 µM 45% | [4]; at 1.2 µM 16% | [4]; at 3.7 µM 10% | [4]; at 11.0 µM 45% | [5]; at 1.2 µM -11% | [5]; at 3.7 µM 2% | [5]; [17] 44% | [5]; at 11.0 µM 17% | [6]; at 1.2 µM -38% | [6]; at 3.7 µM -10% | [6]; [17] 48% | [6]; at 11.0 µM 7% | [7]; at 1.2 µM -11% | [7]; at 3.7 µM -13% | [7]; at 11.0 µM -3% | [8]; [17] 9% | [9]; at 1.2 µM 8% | [9]; at 3.7 µM 4% | [9]; at 11.0 µM 8% | [9]; at 33.0 µM 61% | [10]; [17] 32% | [11]; at 1.2 µM 14% | [11]; at 3.7 µM 14% | [11]; [17] 56% | [11]; at 11.0 µM 53% | [12]; at 1.2 µM -15% | [12]; at 3.7 µM -1% | [12]; at 11.0 µM 8% | [13]; at 1.2 µM -26% | [13]; at 3.7 µM 7% | [13]; at 11.0 µM 37% | [16]; at 1.2 µM -30% | [16]; at 3.7 µM -8% | [16]; at 11.0 µM 18% | [14]; [17] 40% | [15]; at 1.2 µM -2% | [15]; at 3.7 µM 15% | [15]; at 11.0 µM 40%
